Experimental data published in PubChem BioAssay (NCI).
About 83,000 compounds went through this panel and 20% of them were active in at least one assay; those are over-represented in the sample as a whole.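 Cell lines were cultured in 96-well plates, exposed to a single compound concentration, and assessed for percent growth 48 hours later.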 A number with no mark means an inactive call. The source made the active and inactive calls.

These compounds were tested on UO-31 renal (assay: NCI-60 one-dose screen, 48 h (100 = growth as untreated, 0 = no growth, -100 = all killed)). Conditions: 10 µM.
Description: Growth inhibition of the UO-31 human tumor cell line is measured as a screen for anti-cancer activity. Cells are grown in 96 well plates and exposed to the test compound for 48 hours. Compounds are tested at a single concentration, which is 10^-5 M for most compounds. The reported endpoint is percent growth (GI% or GIPRCNT), where numbers from 0 - 100% represent growth inhibition, and numbers from -100% - 0 represent cell death. For example, a value of 40 represents 60% growth inhibition. A value of 0 means no net growth occurred over the course of the experiment. A value of -40 indicates 40% of cells at the beginning of the experiment died by the end of the experiment. A value of -100 means all cells are dead at the end of the experiment.
NCI-60 Human Tumor Cell Lines Screen was performed using the standard one-dose NCI protocol, which is described in more detail at https://dtp.cancer.gov/discovery_development/nci-60/default.htm.
Compounds with GIPRCNT values below 10 were considered active. Activity score was based on GIPRCNT using the following formula: […]
Score is 0 for GIPRCNT values of 100 or above, 50 for GIPRCNT values of 0, and 100 for GIPRCNT values of -100.

| SMILES | growth |
| --- | --- |
| COc1cc(/C=N\Nc2ccccc2)ccc1OC(=O)c1ccccc1 | 21.5% |
| CCOC(=O)Nc1nn[nH]n1 | 96.6% |
| CCOC(=O)c1coc(C(=O)OCC)c1C(=O)OCC | 96.5% |
| CCCCC(O)c1ccccc1 (stereo not given) | 94.2% |
| CN(C)c1ccc2oc(=O)c3ccccc3c2c1 | 81% |
| Cc1ccc(C(=O)N/N=C/c2ccc3c(c2)OCO3)cc1 | 78.2% |
| CNC(=O)c1ccccc1CC1(O)c2ccccc2Oc2ccccc21 | 57.7% |
| S=c1sc2ccccc2n1CN1CCCCC1 | 77.2% |
| NCC(=O)CCC(=O)O | 94.6% |
| O=C(CCNNC(=O)c1ccncc1)NCc1ccccc1 | 91.3% |
| CC12CC3CC1C(C(=O)O2)C3C(=O)O (stereo not given) | 93.5% |
| N#CC(=Nc1cccc(F)c1)C1=C(O)c2ccccc2C1=O | 78.6% |
| Clc1ccc(-c2nnc(-c3cccc4ccccc34)o2)cc1 | 41.4% |
| COc1ccc(C(O)c2ccccc2)cc1 (stereo not given) | 81.9% |
| Cc1ccc(N)cc1[N+](=O)[O-] | 83.3% |
| O=c1cc(-c2ccccc2)[nH]c(=S)[nH]1 | 79.2% |
| Cc1ccc(O)c(C(=O)c2ccccc2)c1 | 97.2% |
| CCOC(=O)CCCS(C)(=O)=O | 90.5% |
| Cc1ccccc1C1N=C2Oc3ccccc3C=C2C(=O)N1 (stereo not given) | 52% |
| Cc1nc2ccccc2c2nnc(SCC(=O)N(Cc3ccccc3)c3ccccc3)n12 | 89% |

| SMILES | growth |
| --- | --- |
| O=c1cc(-c2ccccc2)[nH]c2c1CCCC2 | 50.8% |
| N#CCCc1ccc(O)cc1 | 90.5% |
| C/C(=C\c1cc(Cl)ccc1OCC(=O)O)[N+](=O)[O-] | 90.5% |
| O=C(O)c1ccc(S(=O)(=O)O)cc1 | 64.4% |
| Cc1c(O)cccc1O | 111% |
| O=C(CS)Nc1ccc2ccccc2c1 | 88.7% |
| O=C1c2ccccc2C(=O)N1OCc1ccccc1 | 79.1% |
| c1ccc2c(c1)Sc1ccccc1S2 | 98.9% |
| Cc1cc(/C=C/c2ccc3cc(N(C)C)ccc3[n+]2C)c(C)n1-c1ccccc1 | 1.75% (active) |
| c1cc[n+](C2c3ccccc3C([n+]3ccccc3)c3ccccc32)cc1 (stereo not given) | 61.8% |
| CCCCN(CCCC)CCCO | 104% |
| CC(=O)c1c[nH]c2ccccc12 | 74.7% |
| CC1(C)/C(=C\CO)C2CCC1C2 (stereo not given) | 78.5% |
| CC(=O)Nc1cccc(Cl)c1C | 85.3% |
| O=C(/C(=N/O)c1ccccc1)c1ccccc1 | 87.9% |
| O=C(NCc1ccco1)Nc1c(Cl)cc(Cl)cc1Cl | 84% |
| CC(=O)OC(C(=O)O)c1ccccc1 (stereo not given) | 126% |
| COc1cc2nc3cc([N+](=O)[O-])ccc3c(Cl)c2cc1OC | 84.1% |
| COc1ccc(-c2cc3c(nn2)-c2ccccc2C3=O)cc1 | 89.7% |
| CC(=O)Oc1ccc(Br)cc1C(=O)O | 81.8% |
